Data from the supplement of paper PMC11732987, “Enantioselective OTUD7B fragment discovery through chemoproteomics screening and high-throughput optimisation” (Communications Chemistry, 2025).

Legend:
Assay in all cases: log2 ratio of Biotin-Ahx-Ub-VS probe labelling (fragment/DMSO); higher = less target engagement (more negative = stronger competition), active = hit call of the paper (q ≤ 0.05, log2 ratio ≤ -1)
Details in all cases: compound concentration: 200 uM; treatment time: 3 h
USP34 = USP34 (UniProt Q70CQ2)
Summary of the method: (§1)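 Labelling with Biotin-Ahx-Ub-VS (0.5 µM final, 1 h) followed a 3 h triplicate treatment of HEK293T lysate (495 µg per sample, Tris/CHAPS/IGEPAL buffer with protease inhibitors) with fragment at 200 µM or vehicle. Labelled DUBs were NeutrAvidin-enriched, digested with LysC and trypsin, and run by diaPASEF LC-MS/MS. The values, average log2 fragment/vehicle ratios by unpaired t-test, come from global-median-normalised Spectronaut label-free quantities. Proteins with ≥2 unique peptides were used.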

USP36 = target: T1, USP36 (UniProt Q9P275)
T1 sequence (whole entry): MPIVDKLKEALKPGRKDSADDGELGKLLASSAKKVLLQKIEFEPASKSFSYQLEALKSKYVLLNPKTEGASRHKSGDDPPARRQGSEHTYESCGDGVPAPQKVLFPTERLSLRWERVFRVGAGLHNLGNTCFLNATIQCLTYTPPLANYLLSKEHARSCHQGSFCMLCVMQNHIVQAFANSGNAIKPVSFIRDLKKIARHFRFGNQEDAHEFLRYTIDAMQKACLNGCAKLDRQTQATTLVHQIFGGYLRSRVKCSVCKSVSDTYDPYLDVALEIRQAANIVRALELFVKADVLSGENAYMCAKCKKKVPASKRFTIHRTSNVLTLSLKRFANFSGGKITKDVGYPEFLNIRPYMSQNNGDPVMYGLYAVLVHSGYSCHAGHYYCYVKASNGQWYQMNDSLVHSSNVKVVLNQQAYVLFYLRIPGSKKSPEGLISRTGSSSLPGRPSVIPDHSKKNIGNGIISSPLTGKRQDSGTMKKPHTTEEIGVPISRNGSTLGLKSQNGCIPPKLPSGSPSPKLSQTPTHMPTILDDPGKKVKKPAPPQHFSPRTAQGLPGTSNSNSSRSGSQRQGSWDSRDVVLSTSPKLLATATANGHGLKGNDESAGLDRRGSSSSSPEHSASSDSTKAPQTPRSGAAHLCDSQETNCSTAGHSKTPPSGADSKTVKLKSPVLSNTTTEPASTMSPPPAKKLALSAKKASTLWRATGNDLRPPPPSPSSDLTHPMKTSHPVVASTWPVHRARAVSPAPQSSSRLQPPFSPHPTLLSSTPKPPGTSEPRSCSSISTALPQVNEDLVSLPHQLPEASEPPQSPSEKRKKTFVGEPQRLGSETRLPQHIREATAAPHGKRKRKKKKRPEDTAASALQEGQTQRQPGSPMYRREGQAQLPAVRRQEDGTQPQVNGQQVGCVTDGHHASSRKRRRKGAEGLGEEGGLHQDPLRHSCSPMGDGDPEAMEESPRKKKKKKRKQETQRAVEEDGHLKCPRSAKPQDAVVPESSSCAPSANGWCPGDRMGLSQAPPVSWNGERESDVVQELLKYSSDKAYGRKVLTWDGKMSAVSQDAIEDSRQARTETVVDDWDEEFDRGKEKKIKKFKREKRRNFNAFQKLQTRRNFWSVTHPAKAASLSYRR
Summary of the method: as §1

USP38 = target: T2, USP38 (UniProt Q8NB14)
T2 sequence (whole entry): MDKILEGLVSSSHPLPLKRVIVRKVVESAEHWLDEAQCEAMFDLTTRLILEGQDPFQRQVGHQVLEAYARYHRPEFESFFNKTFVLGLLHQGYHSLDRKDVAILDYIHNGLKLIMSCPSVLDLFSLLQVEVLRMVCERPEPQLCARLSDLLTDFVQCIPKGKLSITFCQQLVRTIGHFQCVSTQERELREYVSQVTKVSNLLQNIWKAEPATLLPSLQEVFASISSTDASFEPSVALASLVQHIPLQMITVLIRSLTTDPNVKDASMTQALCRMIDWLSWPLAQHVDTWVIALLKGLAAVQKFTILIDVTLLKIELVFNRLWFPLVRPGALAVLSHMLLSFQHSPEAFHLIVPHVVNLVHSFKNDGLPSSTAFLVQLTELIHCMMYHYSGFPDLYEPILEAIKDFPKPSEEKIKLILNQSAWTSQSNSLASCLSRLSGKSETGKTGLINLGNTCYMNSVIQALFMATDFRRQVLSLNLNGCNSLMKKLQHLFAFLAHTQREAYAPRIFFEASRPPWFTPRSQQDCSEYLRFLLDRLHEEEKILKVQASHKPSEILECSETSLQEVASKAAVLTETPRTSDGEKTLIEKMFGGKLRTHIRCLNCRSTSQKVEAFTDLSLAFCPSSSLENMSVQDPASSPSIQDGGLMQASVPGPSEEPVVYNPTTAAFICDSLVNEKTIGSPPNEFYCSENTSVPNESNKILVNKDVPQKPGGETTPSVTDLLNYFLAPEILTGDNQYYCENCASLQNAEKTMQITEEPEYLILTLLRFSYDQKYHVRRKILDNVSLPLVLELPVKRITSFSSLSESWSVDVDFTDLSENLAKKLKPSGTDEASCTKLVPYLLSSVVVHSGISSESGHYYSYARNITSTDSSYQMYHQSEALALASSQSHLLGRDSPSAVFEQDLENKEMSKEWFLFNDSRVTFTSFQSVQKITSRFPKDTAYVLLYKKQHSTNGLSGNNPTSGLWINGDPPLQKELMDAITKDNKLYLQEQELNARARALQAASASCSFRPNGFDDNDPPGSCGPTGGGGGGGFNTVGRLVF
Summary of the method: as §1

USP39 = target: T3, USP39 (UniProt Q53GS9)
T3 sequence (whole entry): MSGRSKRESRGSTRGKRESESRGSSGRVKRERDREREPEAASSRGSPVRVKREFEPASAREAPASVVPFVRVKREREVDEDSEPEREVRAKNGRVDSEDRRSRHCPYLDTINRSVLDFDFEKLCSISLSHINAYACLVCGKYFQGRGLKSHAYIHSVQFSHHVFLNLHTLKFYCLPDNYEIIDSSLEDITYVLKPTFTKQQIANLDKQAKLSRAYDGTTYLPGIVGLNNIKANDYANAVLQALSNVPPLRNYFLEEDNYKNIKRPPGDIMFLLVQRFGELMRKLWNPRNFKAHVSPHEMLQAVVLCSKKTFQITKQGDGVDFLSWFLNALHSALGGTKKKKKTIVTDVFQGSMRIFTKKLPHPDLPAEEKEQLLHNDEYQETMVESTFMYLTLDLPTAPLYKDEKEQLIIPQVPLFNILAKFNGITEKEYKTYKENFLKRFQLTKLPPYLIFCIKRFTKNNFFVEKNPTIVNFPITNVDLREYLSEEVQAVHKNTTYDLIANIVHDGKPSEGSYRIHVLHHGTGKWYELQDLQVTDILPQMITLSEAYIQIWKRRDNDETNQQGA
Summary of the method: as §1

USP4 = target: T4, USP4 (UniProt Q13107)
T4 sequence (whole entry): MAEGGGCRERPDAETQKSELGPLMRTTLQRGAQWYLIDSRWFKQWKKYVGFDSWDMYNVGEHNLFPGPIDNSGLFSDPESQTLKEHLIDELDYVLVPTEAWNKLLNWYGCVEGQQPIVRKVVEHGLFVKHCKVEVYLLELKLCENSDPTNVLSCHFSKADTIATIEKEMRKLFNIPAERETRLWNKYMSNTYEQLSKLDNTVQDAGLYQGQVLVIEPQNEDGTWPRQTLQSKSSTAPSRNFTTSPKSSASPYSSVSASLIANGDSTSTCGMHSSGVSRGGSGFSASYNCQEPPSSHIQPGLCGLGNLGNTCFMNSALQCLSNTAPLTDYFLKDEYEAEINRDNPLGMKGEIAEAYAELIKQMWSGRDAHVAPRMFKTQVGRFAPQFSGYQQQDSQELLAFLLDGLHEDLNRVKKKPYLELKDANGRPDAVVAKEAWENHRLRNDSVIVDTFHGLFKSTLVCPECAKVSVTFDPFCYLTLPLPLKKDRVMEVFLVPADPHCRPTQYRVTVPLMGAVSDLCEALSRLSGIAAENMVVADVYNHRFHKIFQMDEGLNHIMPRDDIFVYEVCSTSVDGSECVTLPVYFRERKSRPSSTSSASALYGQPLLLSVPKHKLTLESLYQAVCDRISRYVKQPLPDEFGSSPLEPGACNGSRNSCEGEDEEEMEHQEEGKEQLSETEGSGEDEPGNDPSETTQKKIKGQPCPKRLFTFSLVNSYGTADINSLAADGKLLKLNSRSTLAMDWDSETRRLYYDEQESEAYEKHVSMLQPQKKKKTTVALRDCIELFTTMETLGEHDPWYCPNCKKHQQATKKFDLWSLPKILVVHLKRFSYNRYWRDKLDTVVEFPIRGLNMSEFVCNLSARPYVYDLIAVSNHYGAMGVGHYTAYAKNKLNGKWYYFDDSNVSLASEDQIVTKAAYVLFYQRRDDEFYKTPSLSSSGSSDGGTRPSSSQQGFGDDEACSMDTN
Summary of the method: as §1

Measured: log2 ratio of Biotin-Ahx-Ub-VS probe labelling

USP34, sequence (Q70CQ2 whole entry, the tested form may be a part): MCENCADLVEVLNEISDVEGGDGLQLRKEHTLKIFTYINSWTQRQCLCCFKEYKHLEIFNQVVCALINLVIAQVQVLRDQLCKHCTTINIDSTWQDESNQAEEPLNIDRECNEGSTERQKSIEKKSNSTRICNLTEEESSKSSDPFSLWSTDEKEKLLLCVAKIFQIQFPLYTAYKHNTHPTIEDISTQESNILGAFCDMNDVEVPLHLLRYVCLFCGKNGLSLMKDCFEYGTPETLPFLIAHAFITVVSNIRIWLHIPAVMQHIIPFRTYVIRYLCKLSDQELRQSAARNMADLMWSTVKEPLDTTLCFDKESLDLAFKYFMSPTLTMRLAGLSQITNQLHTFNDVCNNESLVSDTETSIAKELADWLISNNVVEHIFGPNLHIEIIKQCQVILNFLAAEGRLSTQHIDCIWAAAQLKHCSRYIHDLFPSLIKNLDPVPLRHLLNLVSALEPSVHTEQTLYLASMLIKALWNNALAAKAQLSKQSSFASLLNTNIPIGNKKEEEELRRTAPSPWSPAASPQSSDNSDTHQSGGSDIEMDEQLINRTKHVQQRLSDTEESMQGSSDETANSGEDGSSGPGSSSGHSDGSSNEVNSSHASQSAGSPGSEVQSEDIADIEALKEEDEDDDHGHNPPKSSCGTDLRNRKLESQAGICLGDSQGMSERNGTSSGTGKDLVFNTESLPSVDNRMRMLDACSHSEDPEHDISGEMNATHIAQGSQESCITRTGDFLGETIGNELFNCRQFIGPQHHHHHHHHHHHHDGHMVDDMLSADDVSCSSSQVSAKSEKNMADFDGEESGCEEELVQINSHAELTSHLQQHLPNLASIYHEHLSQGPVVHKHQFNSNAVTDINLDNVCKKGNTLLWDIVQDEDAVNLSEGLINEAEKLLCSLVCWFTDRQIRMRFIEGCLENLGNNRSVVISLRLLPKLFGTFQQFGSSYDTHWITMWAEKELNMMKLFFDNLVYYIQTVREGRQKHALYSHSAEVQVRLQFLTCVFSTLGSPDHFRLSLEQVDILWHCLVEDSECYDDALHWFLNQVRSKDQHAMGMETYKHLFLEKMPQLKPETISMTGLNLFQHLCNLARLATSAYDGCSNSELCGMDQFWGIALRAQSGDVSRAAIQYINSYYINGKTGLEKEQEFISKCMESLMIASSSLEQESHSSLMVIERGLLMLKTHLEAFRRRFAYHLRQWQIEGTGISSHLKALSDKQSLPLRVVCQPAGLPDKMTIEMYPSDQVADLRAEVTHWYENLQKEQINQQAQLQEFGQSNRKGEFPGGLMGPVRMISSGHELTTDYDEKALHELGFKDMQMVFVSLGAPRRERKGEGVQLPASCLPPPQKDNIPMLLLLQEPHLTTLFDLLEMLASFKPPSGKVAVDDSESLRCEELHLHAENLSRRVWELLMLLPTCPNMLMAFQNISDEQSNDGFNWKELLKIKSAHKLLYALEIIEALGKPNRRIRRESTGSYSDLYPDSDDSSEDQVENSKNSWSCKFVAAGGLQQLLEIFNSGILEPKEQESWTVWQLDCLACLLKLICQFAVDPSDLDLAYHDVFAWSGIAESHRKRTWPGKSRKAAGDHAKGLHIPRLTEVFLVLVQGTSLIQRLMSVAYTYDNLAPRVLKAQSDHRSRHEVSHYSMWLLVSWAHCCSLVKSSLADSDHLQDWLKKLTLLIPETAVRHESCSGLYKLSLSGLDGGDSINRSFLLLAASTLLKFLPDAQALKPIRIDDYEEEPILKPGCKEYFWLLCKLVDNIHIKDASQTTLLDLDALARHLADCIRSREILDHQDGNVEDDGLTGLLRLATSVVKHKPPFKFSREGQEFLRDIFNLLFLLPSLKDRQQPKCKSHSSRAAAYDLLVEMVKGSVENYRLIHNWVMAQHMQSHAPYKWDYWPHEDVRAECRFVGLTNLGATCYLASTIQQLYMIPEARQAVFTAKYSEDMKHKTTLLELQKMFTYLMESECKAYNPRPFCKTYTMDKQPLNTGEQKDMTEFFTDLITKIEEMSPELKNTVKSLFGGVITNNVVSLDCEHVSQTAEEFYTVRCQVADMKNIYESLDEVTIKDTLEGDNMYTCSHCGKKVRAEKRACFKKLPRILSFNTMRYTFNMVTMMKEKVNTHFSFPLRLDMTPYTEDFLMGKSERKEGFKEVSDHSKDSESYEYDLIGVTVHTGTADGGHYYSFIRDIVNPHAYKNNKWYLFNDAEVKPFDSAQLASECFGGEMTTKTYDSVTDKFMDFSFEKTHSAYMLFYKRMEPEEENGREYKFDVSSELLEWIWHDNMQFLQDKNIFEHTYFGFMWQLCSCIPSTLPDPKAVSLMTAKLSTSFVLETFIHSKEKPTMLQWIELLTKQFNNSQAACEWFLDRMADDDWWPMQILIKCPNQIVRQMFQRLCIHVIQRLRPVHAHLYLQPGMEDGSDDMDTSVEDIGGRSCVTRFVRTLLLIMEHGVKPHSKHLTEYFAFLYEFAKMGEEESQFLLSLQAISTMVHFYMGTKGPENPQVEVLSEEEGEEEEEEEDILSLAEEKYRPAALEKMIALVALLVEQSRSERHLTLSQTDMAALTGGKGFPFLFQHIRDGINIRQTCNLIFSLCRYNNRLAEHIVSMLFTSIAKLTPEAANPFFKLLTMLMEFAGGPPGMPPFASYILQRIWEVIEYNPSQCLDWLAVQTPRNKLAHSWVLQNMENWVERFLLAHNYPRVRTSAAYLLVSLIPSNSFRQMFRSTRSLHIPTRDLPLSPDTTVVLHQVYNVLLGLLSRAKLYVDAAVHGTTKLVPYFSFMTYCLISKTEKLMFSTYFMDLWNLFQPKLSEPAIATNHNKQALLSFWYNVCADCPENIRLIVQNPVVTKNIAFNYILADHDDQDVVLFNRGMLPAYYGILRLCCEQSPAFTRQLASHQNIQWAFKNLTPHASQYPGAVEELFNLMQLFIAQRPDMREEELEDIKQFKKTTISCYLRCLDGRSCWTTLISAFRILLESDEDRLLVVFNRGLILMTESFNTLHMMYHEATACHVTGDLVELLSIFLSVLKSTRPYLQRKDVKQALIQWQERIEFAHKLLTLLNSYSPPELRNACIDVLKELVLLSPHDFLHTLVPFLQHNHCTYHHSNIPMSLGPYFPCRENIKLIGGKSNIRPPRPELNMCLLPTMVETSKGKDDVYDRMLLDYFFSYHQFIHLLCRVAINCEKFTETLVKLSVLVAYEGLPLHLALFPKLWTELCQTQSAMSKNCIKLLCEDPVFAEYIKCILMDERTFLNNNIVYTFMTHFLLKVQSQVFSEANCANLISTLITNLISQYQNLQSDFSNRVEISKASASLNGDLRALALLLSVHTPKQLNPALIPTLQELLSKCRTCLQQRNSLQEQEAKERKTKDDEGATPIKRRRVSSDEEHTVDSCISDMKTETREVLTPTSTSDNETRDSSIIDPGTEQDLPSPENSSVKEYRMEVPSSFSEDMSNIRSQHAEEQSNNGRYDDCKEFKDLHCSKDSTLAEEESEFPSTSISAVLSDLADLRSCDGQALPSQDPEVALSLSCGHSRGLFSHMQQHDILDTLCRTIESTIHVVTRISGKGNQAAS

Cl.Cn1nc2c(c1CNC(=O)CCl)CCCC2
inactive: USP34 -0.177 | USP36 -0.0094 | USP38 0.0557 | USP39 0.242 | USP4 0.0436
